From PubChem BioAssay (EPA / NIEHS) come the findings set out here.

For experiment [1], the target named is human AMP-activated Protein Kinase, alpha 1 (AMPKa1), PRKAA1 (gene 5562) (UniProt Q13131). The experiment in a line: NVS_ENZ_hAMPKa1: NovaScreen (NVS) Enzymatic Assay for human AMP-activated Protein Kinase, alpha 1 (AMPKa1) (AID 2283130). The method in brief:
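Recombinant human AMPKα1 activity was measured cell-free by fluorescent substrate conversion with electrophoretic mobility-shift separation, 1 h after dosing. Duplicate single-point screening was at 25 uM; actives (≥30% inhibition) were retested in concentration-response up to 50 uM.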

Experiment [2] addresses human CYP4F12, CYP4F12 (gene 66002) (UniProt Q9HCS2). Description: NVS_ADME_hCYP4F12: NovaScreen (NVS) CYP450-related Enzyme Activity (ADME) Assay for human CYP4F12 (AID 2283111). An outline of the steps:
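Cell-free fluorescence assay of recombinant human CYP4F12 activity on a specific substrate, read 0.5 h after dosing. Primary screen in duplicate at 10 uM, then concentration series for actives; loss of signal fitted against acetonitrile negative control.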

Experiment [3] addresses Cytochrome P450 2C19 (Homo sapiens) (UniProt P33261). The experiment in a line: NVS_ADME_hCYP2C19: NovaScreen (NVS) CYP450-related Enzyme Activity (ADME) Assay for human CYP2C19 (AID 2283113).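 For AC50: potency for inhibition seen as loss of fluorescent signal.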 An outline of the steps:
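Recombinant insect-cell-expressed enzyme, fluorescent substrate, 1 h after chemical addition, fluorescence intensity. Baseline = acetonitrile vehicle; activity scored as signal loss. Primary HTS single concentration 10 uM, duplicate; actives retested in concentration series.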

In experiment [4] the target is human Caspase 2 (CASP2), CASP2 (gene 835) (UniProt P42575). Description: NVS_ENZ_hCASP2: NovaScreen (NVS) Enzymatic Assay for human Caspase 2 (CASP2) (AID 2283135). The method in brief: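 E. coli-expressed enzyme in a cell-free protease assay, fluorescence read 1 h after dosing. Compounds at 25 uM in duplicate, with concentration-response up to 50 uM for hits; loss of signal against DMSO baseline.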

Experiment [5] addresses human AKT serine/threonine Kinase 2 (AKT2), AKT2 (gene 208) (UniProt P31751). The experiment in a line: NVS_ENZ_hAKT2: NovaScreen (NVS) Enzymatic Assay for human AKT serine/threonine Kinase 2 (AKT2) (AID 2283141). An outline of the steps: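 Cell-free fluorescence/electrophoretic mobility shift readout of recombinant human AKT2 activity, 1 h after chemical dosing. Duplicate primary screen at 25 uM, then singleton concentration-response up to 50 uM; loss of signal versus DMSO baseline.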

Experiment [6] has as its target human CYP2D6, CYP2D6 (gene 1565) (UniProt P10635). The experiment in a line: NVS_ADME_hCYP2D6: NovaScreen (NVS) CYP450-related Enzyme Activity (ADME) Assay for human CYP2D6 (AID 2283107). The method in brief:
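Fluorescence intensity read 1 h post-dosing; insect-cell-expressed recombinant protein with fluorogenic substrate, no cells. Activity is scored as signal loss relative to acetonitrile baseline, first at a single 10 uM concentration in duplicate, then as concentration series for confirmed actives.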

The target in experiment [7] is Cytochrome P450 3A4 (Homo sapiens) (UniProt P08684). Description: NVS_ADME_hCYP3A4: NovaScreen (NVS) CYP450-related Enzyme Activity (ADME) Assay for human CYP3A4 (AID 2283110). The method in brief: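 Cell-free assay using insect-cell-expressed human CYP3A4 with a fluorogenic substrate; fluorescence intensity was read 0.33 hour after dosing. Loss of signal relative to acetonitrile vehicle indicated inhibition. Primary single-concentration screen at 10 uM, in duplicate, then concentration series.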

In the next experiment the target is Caspase-3 (Homo sapiens) (UniProt P42574). Description: NVS_ENZ_hCASP3: NovaScreen (NVS) Enzymatic Assay for human Caspase 3 (CASP3) (AID 2283139). The method in brief: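 Recombinant human caspase-3 from E. coli with a fluorogenic substrate, read by fluorescence 1 h after dosing. Primary screen in duplicate at 25 uM. Actives (for example ≥30% inhibition) rerun as concentration-response up to 50 uM.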

Experiment [8] concerns the target human Caspase 10 (CASP10), CASP10 (gene 843) (UniProt Q92851). Description: NVS_ENZ_hCASP10: NovaScreen (NVS) Enzymatic Assay for human Caspase 10 (CASP10) (AID 2283133). An outline of the steps: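 Recombinant human caspase-10 from E. coli, cell-free fluorogenic substrate assay read 1 h after dosing. Primary duplicate screen at 25 uM; hits (e.g. ≥30% inhibition) run singly in concentration-response up to 50 uM, normalised to DMSO.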

The target in experiment [9] is human Caspase 5 (CASP5), CASP5 (gene 838) (UniProt P51878). The experiment in a line: NVS_ENZ_hCASP5: NovaScreen (NVS) Enzymatic Assay for human Caspase 5 (CASP5) (AID 2283137). The method in brief:
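Cell-free protease assay with bacterially expressed CASP5 and a fluorescent substrate, measured at 2 h. Values fitted relative to DMSO as baseline, from concentration-response series topping at 50 uM.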

Experiment [10] concerns the target rat CYP2A2, Cyp2a2 (gene 24895) (UniProt P15149). Description: NVS_ADME_rCYP2A2: NovaScreen (NVS) CYP450-related Enzyme Activity (ADME) Assay for rat CYP2A2 (AID 2283116). An outline of the steps:
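Cell-free recombinant rat CYP2A2 activity with fluorogenic substrate, fluorescence read 0.2 h after dosing. Chemicals screened at 10 uM in duplicate, hits then run in concentration-response up to 20 uM; signal loss versus acetonitrile baseline.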

The subject of a further experiment is rat CYP2B1, gene 24300. Description: NVS_ADME_rCYP2B1: NovaScreen (NVS) CYP450-related Enzyme Activity (ADME) Assay for rat CYP2B1 (AID 2283117). The method in brief: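 Recombinant rat CYP2B1 with fluorogenic substrate, read at 0.75 h. Primary screen in duplicate at 10 uM; compounds meeting threshold (e.g., 30% inhibition) re-run in concentration-response up to 20 uM. Fitted against acetonitrile control.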

Experiment [11] deals with rat CYP2D1, Cyp2d1 (gene 266684) (UniProt P10633). The experiment in a line: NVS_ADME_rCYP2D1: NovaScreen (NVS) CYP450-related Enzyme Activity (ADME) Assay for rat CYP2D1 (AID 2283122). The method in brief:
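Cell-free fluorescence enzyme-activity assay on extracted rat CYP2D1 protein, read 0.75 h after dosing. Primary screen in duplicate at 10 uM; qualifying chemicals then run in concentration-response to 20 uM max, loss-of-signal versus acetonitrile baseline.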

In a further experiment the test system is rat CYP3A1, gene 25642. The experiment in a line: NVS_ADME_rCYP3A1: NovaScreen (NVS) CYP450-related Enzyme Activity (ADME) Assay for rat CYP3A1 (AID 2283126). The method in brief:
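Cell-free recombinant CYP assay with fluorescent substrate, read 0.5 h after dosing. Screened at 10 uM in duplicate, hits at up to 20 uM in concentration-response; loss of signal versus acetonitrile baseline.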

In experiment [12] the target is human AKT serine/threonine Kinase 1 (AKT1), AKT1 (gene 207) (UniProt P31749). Description: NVS_ENZ_hAKT1: NovaScreen (NVS) Enzymatic Assay for human AKT serine/threonine Kinase 1 (AKT1) (AID 2283138). An outline of the steps: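 Signal loss relative to DMSO, measured by fluorescence after electrophoretic separation of substrate and product, indicates inhibition of recombinant enzyme. Readings at 1 h; screening at 25 uM, follow-up curves up to 50 uM.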

Experiment [13] has as its target human Acid Phosphatase 1 (ACP1), ACP1 (gene 52) (UniProt P24666). The experiment in a line: NVS_ENZ_hACP1: NovaScreen (NVS) Enzymatic Assay for human Acid Phosphatase 1 (ACP1) (AID 2283136). The method in brief: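 Recombinant enzyme expressed in Sf9 cells, tested cell-free; activity read by fluorescence with electrophoretic mobility shift separation of substrate and product, 1.5 h after dosing. Primary screen in duplicate at 25 uM, actives then run in concentration series; loss of signal versus DMSO.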

Experiment [14] addresses rat CYP2C11, Cyp2c11 (gene 29277) (UniProt P08683). Description: NVS_ADME_rCYP2C11: NovaScreen (NVS) CYP450-related Enzyme Activity (ADME) Assay for rat CYP2C11 (AID 2283118). An outline of the steps:
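Cell-free recombinant rat enzyme with fluorescent substrate; readout 0.33 h after dosing, loss of signal versus acetonitrile control. Initial duplicate single-point at 10 uM; actives rerun in concentration series.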

The target of experiment [15] is human CYP2C8, CYP2C8 (gene 1558) (UniProt P10632). The experiment in a line: NVS_ADME_hCYP2C8: NovaScreen (NVS) CYP450-related Enzyme Activity (ADME) Assay for human CYP2C8 (AID 2283104; active = hit-call score of the fitted dose curve at least 0.9, where 1 is the maximum; inactive = score below 0.9). The method in brief:
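Recombinant human CYP2C8 with fluorogenic substrate, 0.5 h, fluorescence intensity; signal loss fitted versus acetonitrile. Screened in duplicate at 10 uM, then actives run in concentration-response up to 20 uM.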

For experiment [16], the target named is rat CYP3A2, Cyp3a2 (gene 266682) (UniProt P05183). The experiment in a line: NVS_ADME_rCYP3A2: NovaScreen (NVS) CYP450-related Enzyme Activity (ADME) Assay for rat CYP3A2 (AID 2283128). An outline of the steps:
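Cell-free rat CYP3A2 enzyme assay with fluorescent substrate, read 0.5 h after dosing. Primary duplicate screen at 10 uM; actives run in concentration-response up to 20 uM, relative to acetonitrile baseline.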

Molecules are shown by their SMILES. “And” between values parts separate entries of the source, which are not always exact repeats. Identical values can stand only once. Results filed as inconclusive are left out. The source made the active and inactive calls. Rule for the calls, unless noted: active = hit-call score of the fitted dose curve at least 0.9, where 1 is the maximum; inconclusive = response in the unintended direction; inactive = score below 0.9.

human AMP-activated Protein Kinase, alpha 1 (AMPKa1), PRKAA1 (gene 5562), sequence (Q13131 whole entry, looked up): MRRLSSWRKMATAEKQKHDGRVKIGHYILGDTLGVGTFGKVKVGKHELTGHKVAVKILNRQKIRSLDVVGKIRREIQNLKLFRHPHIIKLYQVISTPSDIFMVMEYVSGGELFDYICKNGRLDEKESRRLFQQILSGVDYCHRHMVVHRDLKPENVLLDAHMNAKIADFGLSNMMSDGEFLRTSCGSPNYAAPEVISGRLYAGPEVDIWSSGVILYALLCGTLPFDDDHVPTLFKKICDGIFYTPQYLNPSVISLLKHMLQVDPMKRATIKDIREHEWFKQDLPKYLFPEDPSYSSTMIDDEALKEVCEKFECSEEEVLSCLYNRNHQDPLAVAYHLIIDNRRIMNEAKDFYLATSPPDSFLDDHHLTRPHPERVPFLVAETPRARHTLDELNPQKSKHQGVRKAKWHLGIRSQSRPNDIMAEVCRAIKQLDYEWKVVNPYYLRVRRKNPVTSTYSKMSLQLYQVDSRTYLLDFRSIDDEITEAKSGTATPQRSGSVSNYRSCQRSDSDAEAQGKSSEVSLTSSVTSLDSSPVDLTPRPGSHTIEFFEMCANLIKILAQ
rat CYP2C11, Cyp2c11 (gene 29277), sequence (P08683 whole entry, looked up): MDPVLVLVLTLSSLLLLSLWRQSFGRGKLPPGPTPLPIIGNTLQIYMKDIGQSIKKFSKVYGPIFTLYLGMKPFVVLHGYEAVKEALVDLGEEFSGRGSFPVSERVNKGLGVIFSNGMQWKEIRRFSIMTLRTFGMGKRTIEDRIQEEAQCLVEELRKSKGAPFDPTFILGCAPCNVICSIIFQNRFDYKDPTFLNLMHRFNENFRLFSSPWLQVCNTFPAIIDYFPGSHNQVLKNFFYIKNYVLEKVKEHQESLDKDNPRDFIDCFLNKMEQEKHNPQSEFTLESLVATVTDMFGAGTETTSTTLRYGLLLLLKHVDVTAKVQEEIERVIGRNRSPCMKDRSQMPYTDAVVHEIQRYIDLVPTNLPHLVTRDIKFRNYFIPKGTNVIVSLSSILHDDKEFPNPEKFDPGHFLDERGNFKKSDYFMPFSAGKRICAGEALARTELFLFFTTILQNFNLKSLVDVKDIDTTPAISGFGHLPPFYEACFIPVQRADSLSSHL
human Caspase 5 (CASP5), CASP5 (gene 838), sequence (P51878 whole entry, looked up): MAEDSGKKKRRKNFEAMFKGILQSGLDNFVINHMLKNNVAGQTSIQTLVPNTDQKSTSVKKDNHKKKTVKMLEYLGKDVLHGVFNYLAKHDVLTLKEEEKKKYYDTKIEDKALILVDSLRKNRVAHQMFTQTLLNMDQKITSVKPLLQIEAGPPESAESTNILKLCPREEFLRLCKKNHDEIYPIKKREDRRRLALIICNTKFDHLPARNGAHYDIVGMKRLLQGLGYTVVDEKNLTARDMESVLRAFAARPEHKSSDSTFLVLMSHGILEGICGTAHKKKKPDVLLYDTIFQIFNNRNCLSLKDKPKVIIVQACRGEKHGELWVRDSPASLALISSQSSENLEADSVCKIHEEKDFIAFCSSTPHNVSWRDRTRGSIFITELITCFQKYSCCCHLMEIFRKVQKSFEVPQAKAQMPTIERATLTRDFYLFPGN
human AKT serine/threonine Kinase 2 (AKT2), AKT2 (gene 208), sequence (P31751 whole entry, looked up): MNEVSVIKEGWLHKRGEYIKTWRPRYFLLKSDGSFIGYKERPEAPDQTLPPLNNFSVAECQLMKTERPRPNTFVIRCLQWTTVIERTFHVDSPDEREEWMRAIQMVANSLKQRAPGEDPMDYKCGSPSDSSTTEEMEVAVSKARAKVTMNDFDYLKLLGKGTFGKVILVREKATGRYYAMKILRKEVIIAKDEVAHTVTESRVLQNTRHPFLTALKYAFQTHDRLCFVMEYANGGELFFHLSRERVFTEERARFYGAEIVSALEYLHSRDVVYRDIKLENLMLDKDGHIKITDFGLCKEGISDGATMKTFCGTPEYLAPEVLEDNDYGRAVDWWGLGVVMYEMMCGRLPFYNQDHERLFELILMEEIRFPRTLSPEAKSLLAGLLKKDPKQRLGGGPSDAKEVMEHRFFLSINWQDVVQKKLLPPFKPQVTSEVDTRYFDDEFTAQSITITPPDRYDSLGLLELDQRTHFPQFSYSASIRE
rat CYP2A2, Cyp2a2 (gene 24895), sequence (P15149 whole entry, looked up): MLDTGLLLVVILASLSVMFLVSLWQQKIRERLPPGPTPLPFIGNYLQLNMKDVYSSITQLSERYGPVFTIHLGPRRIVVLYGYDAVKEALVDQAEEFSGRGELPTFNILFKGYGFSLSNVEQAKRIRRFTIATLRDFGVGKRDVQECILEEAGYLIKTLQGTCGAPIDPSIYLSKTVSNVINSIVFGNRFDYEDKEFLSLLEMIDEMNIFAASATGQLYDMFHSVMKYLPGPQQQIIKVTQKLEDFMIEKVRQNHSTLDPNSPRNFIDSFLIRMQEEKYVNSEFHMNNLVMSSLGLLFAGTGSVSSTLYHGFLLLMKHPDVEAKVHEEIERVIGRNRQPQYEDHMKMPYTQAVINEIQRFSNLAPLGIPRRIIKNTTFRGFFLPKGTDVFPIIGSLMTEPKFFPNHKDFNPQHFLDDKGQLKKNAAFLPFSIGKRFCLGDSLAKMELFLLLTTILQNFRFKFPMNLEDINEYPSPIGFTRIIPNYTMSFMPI
human Caspase 10 (CASP10), CASP10 (gene 843), sequence (Q92851 whole entry, looked up): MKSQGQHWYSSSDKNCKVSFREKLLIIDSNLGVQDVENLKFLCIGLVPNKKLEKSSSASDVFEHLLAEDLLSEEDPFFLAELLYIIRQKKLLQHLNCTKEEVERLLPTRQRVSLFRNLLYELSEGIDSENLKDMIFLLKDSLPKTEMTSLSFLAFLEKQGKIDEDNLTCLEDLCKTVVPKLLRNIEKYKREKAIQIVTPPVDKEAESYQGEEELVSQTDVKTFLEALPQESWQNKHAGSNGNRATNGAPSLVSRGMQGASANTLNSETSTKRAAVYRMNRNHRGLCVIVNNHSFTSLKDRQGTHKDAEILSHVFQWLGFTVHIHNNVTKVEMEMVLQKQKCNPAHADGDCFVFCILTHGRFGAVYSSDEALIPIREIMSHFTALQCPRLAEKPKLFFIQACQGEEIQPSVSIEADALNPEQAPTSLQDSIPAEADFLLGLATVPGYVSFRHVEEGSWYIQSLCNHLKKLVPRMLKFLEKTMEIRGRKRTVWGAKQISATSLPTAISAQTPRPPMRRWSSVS
human Caspase 2 (CASP2), CASP2 (gene 835), sequence (P42575 whole entry, looked up): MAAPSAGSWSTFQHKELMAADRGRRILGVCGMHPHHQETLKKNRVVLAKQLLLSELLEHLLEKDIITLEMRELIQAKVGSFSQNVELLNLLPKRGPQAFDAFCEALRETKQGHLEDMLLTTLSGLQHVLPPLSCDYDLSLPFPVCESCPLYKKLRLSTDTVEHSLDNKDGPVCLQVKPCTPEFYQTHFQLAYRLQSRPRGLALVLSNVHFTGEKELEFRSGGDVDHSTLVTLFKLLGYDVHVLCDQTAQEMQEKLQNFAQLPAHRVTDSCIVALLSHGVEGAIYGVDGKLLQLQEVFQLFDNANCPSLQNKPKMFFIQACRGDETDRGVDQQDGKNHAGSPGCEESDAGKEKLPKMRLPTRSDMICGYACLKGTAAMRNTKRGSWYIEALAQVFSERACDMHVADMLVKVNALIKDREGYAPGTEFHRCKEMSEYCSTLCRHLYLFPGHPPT
rat CYP3A2, Cyp3a2 (gene 266682), sequence (P05183 whole entry, looked up): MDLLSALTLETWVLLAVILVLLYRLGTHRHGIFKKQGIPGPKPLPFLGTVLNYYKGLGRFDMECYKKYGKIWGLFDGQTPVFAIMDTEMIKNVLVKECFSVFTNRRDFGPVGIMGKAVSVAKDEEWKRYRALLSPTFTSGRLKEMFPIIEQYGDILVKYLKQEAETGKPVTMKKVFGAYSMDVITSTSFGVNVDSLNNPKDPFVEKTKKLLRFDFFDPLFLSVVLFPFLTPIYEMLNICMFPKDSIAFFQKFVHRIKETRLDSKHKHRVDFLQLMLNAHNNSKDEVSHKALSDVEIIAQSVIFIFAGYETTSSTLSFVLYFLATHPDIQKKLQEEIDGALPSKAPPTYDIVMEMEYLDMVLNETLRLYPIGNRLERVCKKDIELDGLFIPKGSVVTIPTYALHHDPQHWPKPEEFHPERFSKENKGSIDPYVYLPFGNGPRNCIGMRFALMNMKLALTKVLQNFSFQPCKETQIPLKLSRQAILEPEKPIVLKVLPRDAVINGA
Cytochrome P450 3A4 (Homo sapiens), sequence (P08684 whole entry, looked up): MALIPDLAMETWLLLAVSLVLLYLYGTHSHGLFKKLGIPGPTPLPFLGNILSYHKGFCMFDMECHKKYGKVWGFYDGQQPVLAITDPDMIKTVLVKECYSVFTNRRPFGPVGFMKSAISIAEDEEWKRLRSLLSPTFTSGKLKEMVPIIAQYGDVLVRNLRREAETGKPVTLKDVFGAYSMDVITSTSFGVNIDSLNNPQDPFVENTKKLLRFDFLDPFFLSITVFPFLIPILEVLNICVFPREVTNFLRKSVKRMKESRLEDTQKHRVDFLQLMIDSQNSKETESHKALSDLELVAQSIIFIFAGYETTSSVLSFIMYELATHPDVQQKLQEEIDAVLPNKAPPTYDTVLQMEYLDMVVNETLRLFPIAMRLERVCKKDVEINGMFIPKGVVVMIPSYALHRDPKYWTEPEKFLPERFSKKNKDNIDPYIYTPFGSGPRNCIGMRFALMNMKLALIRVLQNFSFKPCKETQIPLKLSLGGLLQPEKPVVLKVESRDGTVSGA
human CYP2C8, CYP2C8 (gene 1558), sequence (P10632 whole entry, looked up): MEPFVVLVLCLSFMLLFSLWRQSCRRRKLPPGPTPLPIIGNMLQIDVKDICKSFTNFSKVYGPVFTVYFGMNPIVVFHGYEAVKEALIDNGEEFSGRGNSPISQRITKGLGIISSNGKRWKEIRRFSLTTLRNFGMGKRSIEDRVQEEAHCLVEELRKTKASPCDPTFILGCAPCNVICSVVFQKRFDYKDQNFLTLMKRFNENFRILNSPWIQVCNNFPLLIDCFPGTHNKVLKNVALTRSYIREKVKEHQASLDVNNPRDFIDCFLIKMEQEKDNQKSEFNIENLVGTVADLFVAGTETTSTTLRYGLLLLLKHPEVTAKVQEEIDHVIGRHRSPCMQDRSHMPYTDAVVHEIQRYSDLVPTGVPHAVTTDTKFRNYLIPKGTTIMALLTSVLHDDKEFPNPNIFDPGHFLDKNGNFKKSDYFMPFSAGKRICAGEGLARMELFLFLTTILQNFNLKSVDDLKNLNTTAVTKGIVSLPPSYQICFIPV

On to `CCCN(CCC)N=O`, for which the outcome in experiment [1] was inactive.

For orientation: AC50 means the midpoint of the concentration-response curve, whichever way the signal moves. As to `CC(C)C(=O)OCC(C)(C)C(OC(=O)C(C)C)C(C)C` (stereo unspecified), in [2], the concentration at half-maximal activity (AC50) is 6.26 µM (active). In addition, the call in [1] was inactive.

`Nc1ccc(-c2ccc(N)cc2)cc1`: the AC50 in [3] was 8.09 µM (active). Also, in [4], the molecule was classed as inactive.

Consider `O=C(O)C(F)(F)C(F)(F)C(F)(F)C(F)(F)C(F)(F)F`, for which, in experiment [1], the outcome was inactive.

As for `N#Cc1ccc(N(CC(N)=O)CC(F)(F)F)cc1C(F)(F)F`, the molecule was classed as inactive in [5].

For `CC(C)(c1ccccc1)c1ccc(O)cc1`, the molecule was called inactive (in experiment [6]; in [7]; in the experiment with Caspase-3 (Homo sapiens)).

Turning to `O=C(O)C(F)(F)C(F)(F)C(F)(F)C(F)(F)C(F)(F)C(F)(F)C(F)(F)C(F)(F)C(F)(F)F`, the call in experiment [8] was inactive. Moreover, the concentration at half-maximal activity (AC50) in experiment [9] was 12.7 µM (active).

For `Clc1ccc(C(Cl)(Cl)Cl)cc1`, the call in [8] was inactive.

As for `ClC(Cl)=C(c1ccc(Cl)cc1)c1ccc(Cl)cc1`, the outcome in experiment [3] is “inactive”; in experiment [10] it was “inactive”; in the experiment on rat CYP2B1, gene 24300, “inactive”.

Consider `CCNc1nc(NC(C)C)nc(SC)n1`, for which the concentration at half-maximal activity (AC50) in experiment [3] is 4.91 µM (active); in the experiment with rat CYP3A1, gene 25642, 6.58 µM (active). Moreover, the call in experiment [11] and in experiment [12] was inactive.

For `CC1=C2C[C@H]3[C@@H](CC=C4C[C@@H](O)CC[C@@]43C)[C@@H]2CC[C@]12O[C@@H]1C[C@H](C)CN[C@H]1[C@H]2C`, the outcome in [1] and in experiment [13] was inactive. In addition, the AC50 in experiment [5] is 12.5 µM (active).

In the case of `CCOC(=O)C(O)(c1ccc(Cl)cc1)c1ccc(Cl)cc1`, the concentration at half-maximal activity (AC50) in experiment [3] was 0.596 µM (active).

Regarding `C[C@]12CCC(=O)C=C1CC[C@@H]1[C@@H]2CC[C@@]2(C)[C@H]1CC[C@]2(C)O`, the AC50 in experiment [3] is 9.15 µM (active); in experiment [10], 5.45 µM (active); in experiment [14] it was 3.82 µM (active) and 2.41 µM (active) and 2.57 µM (active).

Turning to `CCC(C)(CC)c1cc(NC(=O)c2c(OC)cccc2OC)on1`, the molecule was called inactive in experiment [15] and in [9]. Further, the AC50 was 5.05 µM (active) in experiment [3] and 0.981 µM (active) in [16].
